Results: PubChem BioAssay AID893 (National Center for Advancing Translational Sciences (NCATS), 2007)
Hit rate of the full screen: of about 75,000 compounds, about 5,700 (7.6%) were called active. Roughly 7% stayed inconclusive and do not appear here. The sample holds actives, similar compounds and a random draw of the others, so the mix is not that of the screen. Calls come from the whole dose curve; as a rule, active = well fitted inhibition curve with a large enough effect; inconclusive = small, poorly fitted or top-dose-only effect; inactive = no such curve, though single readings can be large or run the other way.
% is set by controls: 0 for no effect and ±100 for the full control effect; potency is the fitted concentration of half-maximal effect.
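Note: the protocol describes HADH2 (HSD17B10) and not the HSD17B4 of the title; nearly all actives have a fitted effect of over 70% in size.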

What follows are compounds tested against 3-hydroxyacyl-CoA dehydrogenase type-2 (Homo sapiens) (UniProt Q99714) (assay: qHTS Assay for Inhibitors of HSD17B4, hydroxysteroid (17-beta) dehydrogenase 4). Conditions: recombinant HSD17B10, NADH fluorescence kinetic; series mostly up to 57.1 µM; activity change, negative = inhibition: at the top concentration.
Procedure, shortened: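 Enzyme plus compound, 15 min room temperature; substrate mix added (NAD+ 1 mM, beta-hydroxybutyryl-CoA 90 uM final); plates read kinetically for NADH fluorescence. HADH2 was His-tagged, E. coli-derived, 20 nM.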
In the case of `Cc1ccc2[nH]c(=O)c(COC(=O)c3ccccn3)cc2c1`, the “activity change, negative = inhibition” value was 2.81% (inactive).
In the case of `Cc1ccc(S(=O)(=O)c2c(N)n(C)c3nc4ccccc4nc23)cc1`, the Potency was 25.1 µM (active).
For `Cn1c(COc2ccc(Cl)cc2)nc2ccccc2c1=O`, the “activity change, negative = inhibition” value was -28.2% (inactive).
In the case of `Fc1cccc(/C=N\N=C/c2cccc(F)c2)c1`, the “activity change, negative = inhibition” value was -3.93% (inactive).
For `CC1CCN(c2nc3c(c(=O)[nH]c(=O)n3C)n2CCCc2ccccc2)CC1`, the “activity change, negative = inhibition” value was 8.8% (inactive).
In the case of `CC(=O)c1c(C)n(-c2ccc(N(C)C)cc2)c2ccc(OCC(N)=O)cc12`, the “activity change, negative = inhibition” value was -11.9% (inactive).
With `N#CCCN1CCN(S(=O)(=O)c2ccc(S(=O)(=O)NC3CCCCC3)cc2)CC1` the “activity change, negative = inhibition” value was -1.99% (inactive).
With `OC(COc1cccc(OCC(O)CN2CCCC2)c1)CN1CCCC1` (configuration not stated) the “activity change, negative = inhibition” value was 8.82% (inactive).
For `O=S(=O)(O)CCN1CCOCC1`, the “activity change, negative = inhibition” value was 1.92% (inactive).
`CCOC(=O)C1CCCN(C(=O)c2ccc(CS(=O)(=O)c3ccc(Br)cc3)o2)C1` (configuration not stated) was tested, and the “activity change, negative = inhibition” value was -0.84% (inactive).
`c1ccc(-n2nnnc2N2CCOCC2)cc1` was tested, and the “activity change, negative = inhibition” value was 5.21% (inactive).
In the case of `COC(=O)c1ccc(C2C3=C(Nc4nnnn42)c2ccccc2OC3)cc1` (configuration not stated), the Potency was 25.1 µM (active).
With `COc1ccc(N2CCN(C(=O)CSc3nnc4ncccn34)CC2)cc1` the “activity change, negative = inhibition” value was -1.15% (inactive).
`N#Cc1nc(COc2ccc(-c3ccccc3)cc2)oc1NCc1cccnc1` was tested, and the “activity change, negative = inhibition” value was -5.22% (inactive).
In the case of `Cn1cccc1C(=O)Nc1nccs1`, the “activity change, negative = inhibition” value was 1.39% (inactive).
In the case of `C=CCc1cccc2cc(C(=O)N3CCN(C(=O)OCC)CC3)c(=O)oc12`, the Potency was 25.1 µM (active).
With `CCOC(=O)c1cnc(SCC(=O)NCc2ccco2)nc1N` the “activity change, negative = inhibition” value was -6.87% (inactive).
`Cc1ccccc1NC(=O)Cc1nnc(SCC(=O)N2CCN(c3ccccc3)CC2)n1C` was tested, and the “activity change, negative = inhibition” value was -23.9% (inactive).
With `CCCCCCN(C(=O)CCCCCN1C(=O)NC(c2ccc(C(F)(F)F)cc2)C(C(=O)OCc2ccccc2)=C1C)C(C(=O)NCCCC)c1ccc(OCC(=O)OC)c(C(=O)OC)c1` (configuration not stated) the “activity change, negative = inhibition” value was -15.2% (inactive).
For `COCCCn1c2nc3ccccc3nc2c2c(=O)n(Cc3ccc(Cl)cc3)c(C)nc21`, the Potency was 2 µM (active).
For `c1ccc(-c2oc3ncnc(N4CCOCC4)c3c2-c2ccccc2)cc1`, the Potency was 10 µM (active).
For `CCCc1nc2ccccc2c(=O)n1NC(=O)c1c(O)c2ccccc2[nH]c1=O`, the Potency was “inactive”.
For `COCCn1c(=O)c(CCc2ccccc2)nc2cnc(N3CCNCC3)nc21`, the Potency was 31.6 µM (active).
For `Cc1cc(N(C)C)cc(C)[n+]1[O-]`, the “activity change, negative = inhibition” value was -0.103% (inactive).
`Cc1ccccc1C(=O)NCCN=C1NS(=O)(=O)c2ccccc21` was tested, and the “activity change, negative = inhibition” value was -2.36% (inactive).
In the case of `COc1ccc(C2CC(=O)C=C(NCC3CCCO3)C2)cc1` (configuration not stated), the “activity change, negative = inhibition” value was -5.32% (inactive).
With `Cc1c(C(=O)CN2CCOCC2)[nH]c2ccccc12` the “activity change, negative = inhibition” value was -6.78% (inactive).
For `COC(=O)[C@H](C(C)C)n1c(C)c(C(C)=O)c(C(C)=O)c1C`, the Potency was “inactive”.
`CCN1C(=O)c2cccc3c(N)ccc1c23` was tested, and the “activity change, negative = inhibition” value was 0.994% (inactive).
For `CCCCn1nnnc1NCc1cc(OC)c(OC)c(OC)c1`, the “activity change, negative = inhibition” value was 13.8% (inactive).
With `CC(=O)Nc1ccc(S(=O)(=O)N2CCCC2C(=O)O)cc1` (configuration not stated) the “activity change, negative = inhibition” value was -5.4% (inactive).
With `CCn1ncc(Br)c1C(=O)Nc1cc(C)ccc1F` the “activity change, negative = inhibition” value was 7.14% (inactive).
